KCNQ2 enhance: potentiators of rat KCNQ2 potassium channel | O88943 | B-score at 10 µM | 310,000 compounds, 0.54% hits | AID 2239 | CHO-K1 KCNQ2, FluxOR thallium flux fluorescence; hits give high values;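 active = fluorescence ratio B-score at least 3 SD of library B-scores, with initial fluorescence B-score within 3 of them, cut at about 5.3 in these data; same plate scores as AID 2156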;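 note: B-score of peak minus minimum over baseline fluorescence ratio after K+ and Tl+ stimulus; positive B-score means potentiation of KCNQ2 with more thallium influx and brighter signal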
Target sequence (O88943 whole entry, looked up): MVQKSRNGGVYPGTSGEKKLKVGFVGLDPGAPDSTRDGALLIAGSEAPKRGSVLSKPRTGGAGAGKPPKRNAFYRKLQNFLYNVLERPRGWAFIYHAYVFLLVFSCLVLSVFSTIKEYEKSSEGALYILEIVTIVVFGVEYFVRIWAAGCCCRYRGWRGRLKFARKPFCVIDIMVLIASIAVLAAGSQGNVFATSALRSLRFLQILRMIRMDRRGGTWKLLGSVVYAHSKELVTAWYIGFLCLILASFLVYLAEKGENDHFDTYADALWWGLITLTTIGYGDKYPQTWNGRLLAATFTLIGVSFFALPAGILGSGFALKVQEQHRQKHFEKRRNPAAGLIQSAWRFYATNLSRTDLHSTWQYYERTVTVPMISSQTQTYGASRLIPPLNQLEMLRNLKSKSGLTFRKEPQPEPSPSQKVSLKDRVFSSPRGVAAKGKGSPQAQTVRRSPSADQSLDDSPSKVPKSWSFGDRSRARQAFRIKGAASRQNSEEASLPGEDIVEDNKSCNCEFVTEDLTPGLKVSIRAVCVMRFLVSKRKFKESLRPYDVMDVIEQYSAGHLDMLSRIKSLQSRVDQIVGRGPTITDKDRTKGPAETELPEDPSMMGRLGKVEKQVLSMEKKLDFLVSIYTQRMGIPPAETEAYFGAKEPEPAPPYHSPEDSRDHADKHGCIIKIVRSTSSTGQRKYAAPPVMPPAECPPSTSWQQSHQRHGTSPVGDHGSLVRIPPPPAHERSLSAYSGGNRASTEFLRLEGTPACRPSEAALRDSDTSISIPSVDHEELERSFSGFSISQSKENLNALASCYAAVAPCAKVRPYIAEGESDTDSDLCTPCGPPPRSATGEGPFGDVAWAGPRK
KCNQ2 inh: inhibitors of rat KCNQ2 potassium channel. B-score at 10 µM. AID 2156. CHO-K1 KCNQ2, FluxOR thallium flux, 20 min; hits give low values. O88943. 310,000 compounds, 1.1% hits;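 active = fluorescence ratio B-score at most minus 3 library SDs, with starting brightness B-score within 2 library SDs, cut at about -5.5 in these data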
The depositor's hits bear a star; i = inactive; · = no result given. This is a sample that favours compounds with a hit; in the whole collection about 1.6% have one here.

SMILES	KCNQ2 enhance	KCNQ2 inh
CCOC(=O)C(CC)n1cnc2c(nnn2-c2ccc(F)cc2)c1=O (stereo not given)	·	i
COc1ccc(CC(=O)Nc2cccc(/C(C)=N/NC(=O)c3cccc([N+](=O)[O-])c3)c2)cc1	-6	-6*
Cc1noc(C)c1CN1C(=O)c2ccccc2C1=O	·	i
CN(Cc1ccc(C(C)(C)C)cc1)C(=O)c1ccc2c(=O)n3c(nc2c1)CCC3	·	i
COc1ccc(O)c(CN2CCC(n3nccc3NC(=O)c3ccccc3Cl)CC2)c1	1.2	i
CCc1nc2ccccc2n1CC(=O)OCC(=O)N(CC(C)C)c1c(N)n(Cc2ccccc2)c(=O)[nH]c1=O	·	i
C=CCn1c(O)c(N=NC(=S)Nc2cccc(OC)c2)c2ccccc21	12*	i
O=C(NCc1ccccn1)C(=O)NCC1OCCN1S(=O)(=O)c1ccc(F)cc1 (stereo not given)	0.12	i
C=CCN(c1ccccc1OC)S(=O)(=O)c1cccc(C(=O)OCC(=O)c2c[nH]c3ccccc23)c1	6.7*	i
O=C(NCc1cccs1)c1ccc(CS(=O)Cc2cccc(Cl)c2)o1 (stereo not given)	1.3	i
CCCCCN(C(=O)CCC(=O)OCC(=O)c1ccc(C(C)CC)cc1)c1c(N)n(CCCC)c(=O)[nH]c1=O (stereo not given)	0.48	i
CCC1COCCS(=O)(=O)N1Cc1ccc(C)cc1 (stereo not given)	1.2	i
CCc1ccc(NS(=O)(=O)c2ccc3c(c2)CCN3C(=O)CCC(=O)O)cc1	·	i
Cc1ccc(C(C#N)c2ccc(C(=O)c3ccc(F)cc3)cc2)cc1 (stereo not given)	-6.4	-6.4*
O=C(NC(=S)NCCc1ccc(Cl)cc1)c1ccco1	1.9	i
Cc1ccc(OCC(=O)N2CCc3ccccc3C2)c(Br)c1	·	i
O=C(Nc1ccc(Cl)cc1Cl)NC1CCN(S(=O)(=O)c2ccc(F)cc2)CC1	·	i
CCN1CCN(C(=O)c2ccc3c(=O)n(CCc4ccccc4)c(=O)[nH]c3c2)CC1	·	i
CN(C)c1ccc(C(c2ccc(N(C)C)cc2)c2ccc([N+](=O)[O-])cc2)cc1	-6.6	-6.6*
CC(=O)N/C(=C\c1ccc(Br)s1)C(=O)O	·	i
COc1cc(CN2CCN(C(c3ccccc3)c3ccccc3)CC2)cc(OC)c1OC	·	i
C=CCOc1cccc(NC(=O)c2ccccc2SC)c1	0.45	i
Cc1cccc(N2CCN(C(=O)c3cc4c(=O)n(C)c5ccccc5c4n3C)CC2C)c1 (stereo not given)	-6.1	-6.1*
CCCCNC(=S)Nc1ccc([N+](=O)[O-])cc1	12*	i
c1ccc(-c2nnc(-c3c[nH]c4ccccc34)nc2-c2ccccc2)cc1	-6.8	-6.8*
SMILES	KCNQ2 enhance	KCNQ2 inh
C=CCSc1nc2ccccc2c(=O)n1C1CCOC(C)(C)C1 (stereo not given)	-6	-6*
CCOC(=O)c1nn(C23CC4CC(CC(C4)C2)C3)c2c1C(=O)N(c1ccc(C)cc1)C2=O	-6.8	-6.8*
Cc1cc(Cl)c(OCCCNC2CCCC2)c(Br)c1	2.9	i
N#C/C(=C\c1ccc(Cl)cc1)c1n[nH]c(Cn2cncn2)n1	·	i
COc1ccccc1NC(=O)c1nn(C)c(C(=O)Nc2ccccc2OC)c1[N+](=O)[O-]	·	i
O=C(COC(=O)c1ccccc1C(=O)c1ccc(Cl)cc1)NCCc1ccccc1	·	i
CC(C)Oc1ccc(CNC(=O)Cn2ccc3cc(S(=O)(=O)N4CCCC4)ccc32)cc1	1.1	i
CCn1c(=O)[nH]c(=O)c2c(N)c(C(=O)c3cc(F)ccc3F)sc21	1.8	i
Cc1ccc(C)c(-c2cc(C(=O)Nc3cccnc3)c3ccccc3n2)c1	-6.3	-6.3*
CCC1=NN(C(=O)c2ccc(Br)cc2)C(O)(c2ccccc2)C1 (stereo not given)	6*	i
Cc1ccc(NC(=O)OCCN2CCN(Cc3ccccc3)CCC2=O)cc1C	·	i
CN(CC(=O)NC(c1ccccc1)c1ccccc1)Cc1nc2ccccc2c(=O)[nH]1	-6.6	-6.6*
Cc1ccc(C(=O)N2CCN(c3ccc(NC(=O)COc4ccccc4C)cc3)CC2)cc1	0.69	i
Cc1ccccc1OCC(O)CNC1CCC(NCC(O)COc2ccccc2C)CC1 (stereo not given)	-7.7	-7.7*
Cc1ccc(CN2CCN(/N=C/C(Br)=C\c3ccccc3)CC2)cc1	1.4	i
COc1cccc2c1OC1(C)CC2NC(=O)N1c1cccc(C(=O)Nc2ccc3c(c2)OCCO3)c1 (stereo not given)	-6.7	-6.7*
Cc1ccc(C(=O)C(C)Oc2ccc3ccc(=O)oc3c2)cc1 (stereo not given)	·	i
CCC1=NN(C(=O)c2ccccc2Br)C(O)(c2ccc(Br)cc2)C1 (stereo not given)	14*	i
O=C(NCC1CCCO1)C(=O)NCC(c1ccco1)N1CCN(c2ccccc2)CC1 (stereo not given)	·	i
CC(C(=O)Nc1ccccc1Oc1ccccc1)c1ccccc1 (stereo not given)	8.9*	i
CCCN(CCC)S(=O)(=O)c1ccc(Cl)c([N+](=O)[O-])c1	·	i
O=[N+]([O-])c1cc(Cl)ccc1N1CCN(c2cccc(C(F)(F)F)c2)CC1	-6.2	-6.2*
CC(=O)Nc1c2c(nn1-c1ccccc1)CSC2	0.7	i
CC(=O)c1c(C)[nH]c(C(=O)NNC(=O)COc2ccc(Cl)cc2C)c1C	-5.8	-5.8*
CN(Cc1ccccc1)C(=O)c1nc2ccccn2c1CN1CCc2sccc2C1	-5.9	-5.9*
SMILES	KCNQ2 enhance	KCNQ2 inh
CCN(CC)CCCN(C(=O)c1ccco1)c1nc(-c2ccc(C)cc2)cs1	·	i
O=C(COc1ccccc1)NC(=S)N1CCc2ccccc21	10*	i
CCOC(=O)c1c(N2C(=O)C3C4C=CC(C4)C3C2=O)sc2c1CCC(C)C2 (stereo not given)	6.7*	i
CCn1c(NCc2c[nH]c3ccccc23)nc2ccccc21	-6.5	-6.5*
Cc1ccc(SCC(=O)OCC(=O)N(CC(C)C)c2c(N)n(Cc3ccccc3)c(=O)[nH]c2=O)c(C)c1	0.02	i
CN(C)c1nc(NCc2ccccc2)nc(SCC(=O)Nc2ccccc2)n1	0.48	i
Cc1cc2cc(C(c3nnnn3C(C)(C)C)N(Cc3ccco3)CC3CCCO3)c(=O)[nH]c2cc1C (stereo not given)	0.49	i
CC(C)c1ccc(NC(=S)NC2CCCCCC2)cc1	·	i
O=C(NC(=S)N1CCN(c2ccc(Cl)cc2[N+](=O)[O-])CC1)c1ccco1	·	i
O=C(Nc1nc(COc2ccccc2)cs1)c1ccccc1F	0.02	i
CC1CCCCN1CCn1c(=S)[nH]c2cc3c(cc2c1=O)OCO3 (stereo not given)	0.27	i
Clc1ccc(-c2nnc(-c3ccc(Br)cc3)c(N3CCSCC3)n2)cc1	-7	-7*
CCCCCC(=O)Nc1ccc(C(=O)COC(=O)CN2C(=O)NC3(CCCC3)C2=O)cc1	0.52	i
COc1ccc(OC)c(S(=O)(=O)N/N=C\c2cn(CC(N)=O)c3ccccc23)c1	·	i
C=CCn1c(CCCNC(=O)C(C)(C)C)nc2ccccc21	1.2	i
O=C(COn1nnc2ccc(Cl)cc21)NC12CC3CC(CC(C3)C1)C2	-6.1	-6.1*
COc1ccc(NC(=O)CCNC(=O)c2ccco2)cc1Cl	·	i
c1ccc2c(c1)nc(NCc1ccc3c(c1)OCO3)n2CCN1CCOCC1	·	i
CCCOc1cccc(-c2cc(C(=O)N/N=C/c3cccnc3)c3ccccc3n2)c1	-5.8	-5.8*
CN(C)C(=O)CN1C(=O)NC2(CCc3ccccc32)C1=O (stereo not given)	·	i

Screening data deposited in PubChem BioAssay by Johns Hopkins Ion Channel Center.
